PubChem BioAssay (NCATS)
Results filed as inconclusive are left out. Activity calls are given as the source filed them. Calls follow the shape of the dose curve; as a rule, active = well fitted curve in either direction with a large enough effect (not every such curve was filed as active); inconclusive = small, poorly fitted or top-dose-only effect, or another doubt; inactive = flat fitted curve, though single readings scatter.

assay: NFAT Signaling Pathway (AID 444); details: Jurkat NFAT-bla M1, carbachol, beta-lactamase ratio, 5 h; at 38 µM (top of the series);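 also: carbachol stimulus at about its EC50 of 1 µM final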
Outline: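 Jurkat cells with NFAT-driven β-lactamase reporter and co-expressed M1 receptor, stimulated with carbachol (final 1 uM, ~EC50), compound titration, 5 h at 37 °C. CCF4 loaded 1 h at RT; 460/530 nm ratio gave %activity and AC50.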
% is scaled to controls: 0 for no effect and ±100 for the full control effect.

Row | SMILES | activity change, negative = inhibition
1 | O=C(O)c1cc2cc(Cc3cccnc3)ccc2o1 | -0.641% (inactive)
2 | CC(C)COC(=O)OCN1C(=O)CN(CCN2CC(=O)N(COC(=O)OCC(C)C)C(=O)C2)CC1=O | 7.64% (inactive)
3 | O=C1CCC(c2ccc(-n3ccnc3)cc2)=NN1 | 3.77% (inactive)
4 | N[C@@H](Cc1cnc[nH]1)C(=O)O | -0.542% (inactive)
